Drawing on ChEMBL document CHEMBL4513216, “Probing the Open Global Health Chemical Diversity Library for Multistage-Active Starting Points for Next-Generation Antimalarials” (ACS Infect Dis, 2020), this text covers INHIBITION for 51 compounds.

The whole screen tested about 65,000 compounds, of which about 2,100 (3.2%) showed an effect of 50% or more. The median lay at about -52%. This is one part of a sample in which strong results are shown more often than they occur.

This assay has as its system Plasmodium falciparum. Briefly: Screen against P. falciparum Asexual Blood Stage (ABS), at 5uM. Type of assay: functional, Dd2. The note with it: tested at 5 uM.
With `OCCN1CCOC2(CCCN(c3ncc(F)cn3)C2)C1` (stereo unspecified), the INHIBITION is listed as 11%.

Turning to `c1ccc(COC[C@@H]2CCC[C@@]23CNCCO3)nc1`, the INHIBITION is on record as 48.6%.

As to `O=C(N[C@H]1CN(Cc2cccs2)[C@@H]2CCCO[C@H]12)c1cccnc1`, the INHIBITION is -57.9%.

As to `CN1CCC(O)(CNCc2ccc(F)c(C(F)(F)F)c2)CC1`, the INHIBITION was found to be 83.3%.

Consider `Cc1cc(CC(C)NC2CCSCC2)[nH]n1` (stereo unspecified), for which the INHIBITION is -36.2%.

Turning to `Cc1cc(N2CCC(O)(CN(C)C)C2)c2cc3c(cc2n1)OCO3` (stereo unspecified), the INHIBITION amounted to 89.9%.

`CCOCCN1CCN(CC(O)c2cc(Cl)ccc2Cl)CC1` (stereo unspecified): the INHIBITION was 78.5%.

`Cc1nc(N2C[C@H]3CNC[C@H]3C2)c2sccc2n1`: the INHIBITION was -54.7%.

`c1ccc(O[C@@H]2CN(Cc3nccs3)[C@@H]3CCCO[C@@H]32)nc1`: the INHIBITION was -4.8%.

With `Fc1cccc(F)c1Cn1c(C2CCNCC2)cc2cccnc21`, the INHIBITION is reported as 80.6%.

As to `O=C1CCC2(CCN(Cc3ccc(F)cc3)CC2)N1CCN1CCCC1`, the INHIBITION is 84.6%.

Take `Cc1csc(C2CCCCN2C(=O)c2cc(C(C)C)[nH]n2)n1` (stereo unspecified): the INHIBITION is given as 76.4%.

For `CN(Cc1nc2ccsc2c(=O)[nH]1)C[C@@H]1CCCN2CCCC[C@H]12`, the INHIBITION came to -20.7%.

For `Cc1cnccc1NCCNC1CCN(CC(C)C)CC1`, the INHIBITION is 80%.

As to `CCCN(CCN(C)C)C(=O)Cc1cn2ccsc2n1`, the INHIBITION was -76.3%.

Consider `CCN1CCC2(CCC1=O)CN(c1ccnc(SC)n1)CCN2C` (stereo unspecified), for which the INHIBITION was -44.5%.

As for `CN(C)CCN(C)C(=O)Cc1ccc2c(c1)OCCO2`, the INHIBITION worked out at -12.9%.

As to `c1cc(NC2CC3(CCN(Cc4cc[nH]n4)C3)C2)ncn1` (stereo unspecified), the INHIBITION is recorded as -152%.

In the case of `CC(Cn1cccn1)NCc1csc(-c2ccsc2)n1` (stereo unspecified), the INHIBITION is recorded as -88.6%.

`c1cnc(N2CCO[C@H]3CN(CC4CC4)C[C@H]32)nc1`: the INHIBITION is reported as 3.32%.

For the compound `O=C(O)[C@@H]1CN(CC2CCC2)C[C@H]1c1ccc(F)cc1`, the INHIBITION is -73.4%.

For the compound `Cc1cccnc1[C@H](C)Nc1nc(-c2cccnc2)nc2c1CNC2`, the INHIBITION is on record as 78%.

As for `CN(CCOCC1CC1)C(=O)Nc1ccc(C#N)c(Cl)c1`, the INHIBITION is -115%.

On to `Cc1noc(C)c1CN1C[C@@H]2CN(C(=O)c3cnccn3)C[C@@H]2C1`, for which the INHIBITION turned out to be -43.4%.

As to `CCN(C)S(=O)(=O)NCC1CCCN(Cc2ccccc2F)C1` (stereo unspecified), the INHIBITION is on record as 74.5%.

As for `CC(CNC(=O)c1cc(Cl)ccc1I)N1CCCC1` (stereo unspecified), the INHIBITION is listed as 71.1%.

In the case of `c1cncc(COC[C@@H]2CCC[C@]23CNCCO3)c1`, the INHIBITION is -12.9%.

Regarding `Cc1ccc(CNCc2cccc3cccnc23)c(OC2CCOC2)c1` (stereo unspecified), the INHIBITION is reported as 85.4%.

As for `Cc1nc(CO[C@@H]2CN(Cc3cccnc3)[C@@H]3COC[C@@H]32)cs1`, the INHIBITION is on record as -14.2%.

`Cc1ccc(CNCc2cccc3cn[nH]c23)c(OC2CCOC2)c1` (stereo unspecified): the INHIBITION is 78.7%.

Consider `CC(C)(NCc1cccc(O)c1)c1ccc2c(c1)OCO2`, for which the INHIBITION was 88.9%.

As to `CCN1CCN(CC(O)c2cc(Cl)ccc2Cl)CC1` (stereo unspecified), the INHIBITION is 77%.

On to `Cc1noc(C)c1CN1C[C@@H]2C[C@@H](C)O[C@@H]2C1`, for which the INHIBITION is recorded as -75.1%.

Take `O=C(c1ccc(F)c(F)c1)N1C[C@H]2CNC[C@H]2C1`: the INHIBITION is reported as -51.2%.

As for `Cn1c(=O)n(C)c2cc(C3SCC(=O)Nc4ccsc43)ccc21` (stereo unspecified), the INHIBITION was -86.5%.

As to `c1cc(-c2n[nH]cc2-c2ccnc(N3CCCCCC3)n2)ccn1`, the INHIBITION is 78%.

As to `Fc1cccnc1O[C@@H]1CN(Cc2ccccn2)[C@@H]2CCCO[C@@H]21`, the INHIBITION worked out at -14%.

As for `Cc1ncc(CN(C)C2CCCN(CCc3ccccc3)C2)n1C` (stereo unspecified), the INHIBITION is reported as 90%.

`CC(C)c1n[nH]c(C(=O)Nc2ccccn2)c1Br`: the INHIBITION is 84.6%.

With `Cc1noc(C)c1CN1C[C@H](OCC(=O)N(C)C)[C@H]2COC[C@H]21`, the INHIBITION is reported as -85.8%.

In the case of `O[C@@H]1CC(CNCc2ccc(Cl)cc2)(COc2cccnc2)C[C@@H]1O` (stereo partly specified), the INHIBITION is 70.3%.

For the compound `COc1ccccc1C1SCC(=O)Nc2c1c(=O)[nH]n2C1CCCCC1` (stereo unspecified), the INHIBITION is -98.6%.

As for `CN(C)CCN(C(=O)Cc1ccc2c(c1)OCCO2)C1CCN(C)CC1`, the INHIBITION is reported as -48.3%.

As to `Cc1ncc(CN(Cc2ccccn2)Cc2ccccc2Cl)n1C`, the INHIBITION is reported as 91.6%.

In the case of `CC(C)CCN1C[C@@H]2OCCN(c3ncc(F)cn3)[C@@H]2C1`, the INHIBITION is listed as -2.26%.

Turning to `O=C(c1cnccn1)N1CCN2C[C@H](Oc3cccnc3)C[C@H]2C1`, the INHIBITION was -106%.

`CCc1noc(C(C)N2CCN(C)CC2)n1` (stereo unspecified): the INHIBITION is -21%.

Turning to `Cc1ccc(C(=O)N2C[C@@H]3OCCN(CC4CCCC4)[C@@H]3C2)cn1`, the INHIBITION is recorded as -30%.

For the compound `c1ccc(-c2cc(CN3C[C@H]4CC[C@@H](C3)N(CC3CCC3)C4)on2)cc1`, the INHIBITION stood at 88.4%.

For `c1ccc(-c2cc(CN3C[C@H]4CC[C@H]3C4)on2)cc1`, the INHIBITION is reported as 5.39%.

Take `COc1ccnc(N2C[C@H]3CC[C@@H](C2)N(CC2CC2)C3)n1`: the INHIBITION came to 4.16%.
